INS-1E GSIS act: GLuc luminescence reporter in INS-1E cells, primary screen for activators of glucose-dependent secretion of insulin. INS-1E GLuc reporter insulin secretion, 2-3 h. activation, % at 16.6 µM. 370,000 tested, 0.61% active. AID 743287, 2014;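 active means lowest replicate activation of at least 40%, so every replicate reaches that level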;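 further: 0% = median of neutral control wells and 100% = median of IBMX positive control wells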
CaV13 ICDI inh: Disruptors of the CACNA1D IQ motif to Ca2+-dependent inactivation inhibitor domain association, primary screening, Förster resonance energy transfer in intact living …; HEK cells, CFP/YFP FRET ICDI-IQ, plate reader, 10 min; percent FRET-ratio fall versus neutral wells; AID 743397; inhibition, % at 12.3 µM; 340,000 tested, 0.098% active;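 active means mean replicate inhibition of at least 30% and at least 1% of replicates passing that level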;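 further: 0% = median of the neutral control wells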
DENV2 CPE: inhibitors of DENV2 cytopathic effect, primary screen, cell-based, plate reader, single concentration; DENV2-infected cells, cytopathic effect rescue; CPE inhibition, % at 9.99 µM; 350,000 tested, 1.7% active; in the data active means CPE inhibition above about 20%, passing the limit was not always enough; tested in BHK-21 cells;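 further: 0% = median of neutral control wells and 100% = median of positive control wells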
PGC1a acetyl inh: inhibitors of PGC1a acetylation signal, primary screen, cell-based, U2OS, AlphaScreen, inhibitor mode | inhibition, % at 15.6 µM | AlphaScreen anti-acetyl-lysine; with virally co-expressed GCN5 acetyltransferase | 350,000 tested, 0.17% active | AID 651687, 2012;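 active means every replicate shows inhibition of at least 40%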;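 further: 0% = neutral control wells and 100% = positive control wells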
ERAP1 inh: human ERAP1 aminopeptidase inhibitors, primary screen, biochemical, single point, plate reader. Endoplasmic reticulum aminopeptidase 1 (Homo sapiens), Q9NZ08. recombinant ERAP1, Leu-AMC fluorescence, 60 min. inhibition, % at 10.7 µM. 340,000 tested, 0.15% active;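 active means mean replicate inhibition of at least 30%, or all replicates individually reaching that 30% level; inactive means mean below 30% and not every replicate reaching it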;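 further: 0% = neutral control wells and 100% = L-leucinethiol positive control wells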
Target sequence (Q9NZ08 whole entry, looked up): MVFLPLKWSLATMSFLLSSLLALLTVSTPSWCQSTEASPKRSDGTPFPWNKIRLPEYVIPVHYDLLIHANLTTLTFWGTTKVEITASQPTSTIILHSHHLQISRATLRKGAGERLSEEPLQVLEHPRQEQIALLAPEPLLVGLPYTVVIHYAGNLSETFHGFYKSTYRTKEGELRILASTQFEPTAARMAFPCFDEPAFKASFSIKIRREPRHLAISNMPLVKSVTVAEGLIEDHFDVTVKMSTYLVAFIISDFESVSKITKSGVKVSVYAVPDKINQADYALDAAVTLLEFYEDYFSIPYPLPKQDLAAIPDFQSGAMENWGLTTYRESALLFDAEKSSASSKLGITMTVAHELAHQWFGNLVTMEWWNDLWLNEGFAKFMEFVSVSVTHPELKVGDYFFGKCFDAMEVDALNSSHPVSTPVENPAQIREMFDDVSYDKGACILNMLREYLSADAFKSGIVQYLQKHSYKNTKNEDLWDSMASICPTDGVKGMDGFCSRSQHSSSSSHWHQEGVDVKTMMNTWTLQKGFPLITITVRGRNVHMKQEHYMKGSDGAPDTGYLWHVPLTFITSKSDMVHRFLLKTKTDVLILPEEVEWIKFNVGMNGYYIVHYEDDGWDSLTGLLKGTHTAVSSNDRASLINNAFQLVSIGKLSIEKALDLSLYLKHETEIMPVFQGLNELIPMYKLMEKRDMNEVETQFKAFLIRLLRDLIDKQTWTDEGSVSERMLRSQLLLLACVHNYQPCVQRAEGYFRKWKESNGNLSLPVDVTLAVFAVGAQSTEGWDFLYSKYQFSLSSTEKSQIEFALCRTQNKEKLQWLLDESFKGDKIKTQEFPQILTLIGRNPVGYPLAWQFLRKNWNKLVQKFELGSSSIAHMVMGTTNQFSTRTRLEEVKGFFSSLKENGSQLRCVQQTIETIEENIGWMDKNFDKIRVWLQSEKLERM
Ecoli rRNA inh: reduced GFP signal of wild-type E. coli, primary screen, bacterial rRNA inhibitor project, GFP/RFP fluorescence, OD600, single point; E. coli WT GFP vs humanized-ribosome RFP mutants, 24 h; stronger effect = lower value; DMSO median 0, no signal -100; GFP signal change (wild-type ribosome), % (test concentration not listed); 350,000 tested, 1.6% active; AID 720706, 2013;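 active means significant combined selectivity score with lowered wild-type GFP, culture density cut under 30%, mutant RFP and density less affected; inactive means any of these conditions unmet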
* = called active by the depositor; ? = inconclusive; · = no result given. This is a sample that favours compounds with a hit; in the whole collection about 3.2% have one here.

SMILES | INS-1E GSIS act | CaV13 ICDI inh | DENV2 CPE | PGC1a acetyl inh | ERAP1 inh | Ecoli rRNA inh
CC(C)NC(=O)N(C)C[C@H]1Oc2ccc(NS(C)(=O)=O)cc2C(=O)N([C@H](C)CO)C[C@@H]1C | 8.5 | · | -9.3 | 14.4 | 2.2 | 4.7
Nc1ccc(N=Nc2ccccc2O)c(N)c1 | 1.4 | -4.5 | -2.8 | 5.0 | 7.8 | -40.3*
C[C@H](CO)N1C[C@H](C)[C@H](CN(C)Cc2cncnc2)Oc2cc(C3=CCCCC3)ccc2S1(=O)=O | 13.6 | · | 29.5* | -0.4 | 0.0 | 4.4
O=C1CN(C(=O)COC(=O)c2c(F)cccc2Cl)c2ccccc2N1 | -1.8 | -6.5 | 25.7* | 1.3 | -1.3 | -0.6
Cn1c(CCC(=O)Nc2cc(S(C)(=O)=O)ccc2Cl)nc2cc(S(=O)(=O)N3CCOCC3)ccc21 | 8.8 | -6.0 | -3.3 | 4.9 | 62.6* | -1.2
Cc1cc(OCCn2cc(/C(N)=N/O)c3ccccc32)ccc1Cl | -12.2 | · | · | -14.1 | 1.3 | -40.0*
COc1ccc(OCCN2C(=O)NC(C)(c3ccc(C)cc3)C2=O)cc1 (stereo unspecified) | -2.4 | -4.0 | · | -3.5 | · | ·
Cn1nc(C(=O)NNc2c(F)c(F)cc(F)c2F)c2ccccc2c1=O | 8.5 | -2.2 | -7.5 | 4.6 | -0.4 | -20.8*
C[C@H]1CCCCO[C@@H](CN(C)Cc2ccc(C(F)(F)F)cc2)[C@@H](C)CN([C@@H](C)CO)C(=O)c2cc(NC(=O)c3ccccc3)ccc2O1 | -18.1 | · | 23.1* | -2.0 | 0.3 | -1.7
CCCC(=O)Nc1ccc2c(c1)OC[C@@H](C)N(Cc1ccncc1)C[C@@H](C)[C@@H](OC)CN(C)C2=O | -2.7 | · | -7.4 | 2.1 | 5.9 | -0.5
COC(=O)CCC(=O)OC1(C)C(=O)C2=CN(Cc3ccc(OC)cc3)C(c3ccc(OC)cc3)=CC2=C(Br)C1=O (stereo unspecified) | -6.9 | -9.8 | 22.9* | -0.6 | 1.3 | -0.4
CCCC(=O)Nc1ccc2c(c1)OC[C@H](C)N(Cc1ccccc1F)C[C@H](C)[C@@H](OC)CN(C)C2=O | -28.9 | · | 21.1* | -6.3 | -1.9 | -5.4
CO[C@H]1CN(C)C(=O)c2cc(NS(C)(=O)=O)ccc2OC[C@H](C)N(Cc2ccccc2)C[C@@H]1C | 8.1 | · | -10.7 | -8.2 | -3.4 | -2.8
COc1ccccc1CNS(=O)(=O)c1cc(-c2cc(C)no2)ccc1C(C)C | 46.5* | -3.0 | -6.9 | -5.2 | -3.1 | -5.2
O=C(NC1CCCCCC1)C1CCCN(c2ncccn2)C1 (stereo unspecified) | 64.8* | -6.8 | 0.4 | 6.7 | -2.3 | -1.6
Cc1ccc2nc3c(cc(C(=O)NCC4CCCO4)c(=N)n3CCCOC(C)C)c(=O)n2c1 (stereo unspecified) | -5.8 | 5.2 | · | -5.0 | · | ·
C[C@H](CO)N1C[C@H](C)[C@@H](CN(C)C(=O)CCC(F)(F)F)OCCCC[C@H](C)Oc2ccc(NS(=O)(=O)c3ccc(F)cc3)cc2C1=O | -14.4 | · | -12.3 | -3.9 | 3.4 | -3.1
N#Cc1ccsc1NC(=O)CSc1nnnn1-c1ccc(O)cc1 | 12.0 | -2.3 | 9.5 | 11.4 | -0.7 | -25.5*
O=C(Nc1nc2c(Cl)ccc(Cl)c2s1)C1CC1 | 0.8 | -6.2 | 9.7 | -1.9 | 4.1 | -4.1
NNc1nc2sc3c(c2c(=O)n1Cc1ccccc1)CCC3 | -2.2 | 0.9 | -0.8 | 20.7 | 5.3 | -33.5*
COc1cc(C(=O)NCCNc2nc3c(C)cccc3cc2C#N)cc(OC)c1OC | · | -4.6 | ? | 9.4 | -4.5 | 4.3
C[C@H]1CN([C@@H](C)CO)C(=O)c2cccc(NC(=O)NC3CCCCC3)c2O[C@@H]1CN(C)CC1CCCCC1 | -7.1 | · | 29.7* | 8.9 | -2.6 | 1.3
CCCC(=O)Nc1ccc2c(c1)OC[C@H](C)N(C(=O)C1CCCC1)C[C@@H](C)[C@@H](OC)CN(C)C2=O | 3.3 | · | -7.8 | 0.3 | -2.3 | -0.3
CCNC(=O)C[C@@H]1CC[C@@H]2[C@@H](COc3ccc(NC(=O)c4ccc(F)cc4)cc3C(=O)N2C)O1 | 2.7 | · | 2.0 | 2.0 | 1.4 | -2.0

Screening data (PubChem)
